# Experimental data published in article PMC7862700, “An all-to-all approach to the identification of sequence-specific readers for epigenetic DNA modifications on cytosine”.
# Legend:
# Test in all cases: DAPPL (digital affinity profiling via proximity ligation, sequencing); 10 mM Tris-HCl pH 7.5, 50 mM NaCl, 1 mM DTT, 4% glycerol, room temperature, 30 min; GST-TFs on glutathione beads, 16-mer random dsDNA library, 0.1% formaldehyde crosslink after washing; high values mean tight binding
# FLI1 = target: T1, FLI1 (Homo sapiens, UniProt Q01543 1-452); conditions: protein: recombinant; tags: N-terminal GST; dsDNA, one strand shown
# T1 sequence: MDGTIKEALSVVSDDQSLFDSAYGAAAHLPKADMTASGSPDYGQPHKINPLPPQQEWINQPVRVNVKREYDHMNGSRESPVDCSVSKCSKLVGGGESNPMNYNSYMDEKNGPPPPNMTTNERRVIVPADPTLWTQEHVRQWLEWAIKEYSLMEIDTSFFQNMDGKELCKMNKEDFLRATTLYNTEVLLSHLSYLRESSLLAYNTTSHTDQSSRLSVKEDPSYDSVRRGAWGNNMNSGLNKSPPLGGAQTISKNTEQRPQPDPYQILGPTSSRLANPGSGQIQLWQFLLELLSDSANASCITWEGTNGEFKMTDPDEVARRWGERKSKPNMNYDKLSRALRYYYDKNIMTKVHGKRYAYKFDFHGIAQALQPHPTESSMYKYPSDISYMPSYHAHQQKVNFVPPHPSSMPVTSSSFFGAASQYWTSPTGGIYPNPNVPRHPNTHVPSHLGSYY
# How it was run: (§1)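 Binding signal is defined as a hexamer's read frequency for one factor over its frequency for the tag-only sample. To obtain reads, GST-fused human transcription factors were expressed in yeast, captured on glutathione beads, barcoded with DNA and pooled with that sample. Pools met 200 nmole of a 16-mer random double-stranded DNA library in Tris/NaCl/DTT/glycerol buffer for 30 min at room temperature before washing, 0.1% formaldehyde crosslinking, proximity ligation (BsaI/T4 ligase, 1 h, 37 °C), PCR and Illumina NextSeq500 sequencing.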
# ELK1 = target: T2, ELK1 (Homo sapiens, UniProt P19419 1-428); conditions: protein: recombinant; tags: N-terminal GST; dsDNA, one strand shown
# T2 sequence: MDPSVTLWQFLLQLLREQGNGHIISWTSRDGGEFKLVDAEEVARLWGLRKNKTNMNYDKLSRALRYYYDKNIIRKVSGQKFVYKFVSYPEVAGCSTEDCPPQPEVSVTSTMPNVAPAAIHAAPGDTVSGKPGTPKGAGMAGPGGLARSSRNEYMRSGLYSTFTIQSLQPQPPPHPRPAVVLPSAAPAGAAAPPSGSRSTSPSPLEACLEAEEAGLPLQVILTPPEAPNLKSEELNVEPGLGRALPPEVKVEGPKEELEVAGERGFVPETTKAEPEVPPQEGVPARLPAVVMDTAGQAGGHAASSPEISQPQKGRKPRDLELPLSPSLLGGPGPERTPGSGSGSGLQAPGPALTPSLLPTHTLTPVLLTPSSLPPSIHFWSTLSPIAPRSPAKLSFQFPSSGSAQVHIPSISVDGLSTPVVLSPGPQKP
# How it was run: as §1
# GABPA = target: T3, GABPA (Homo sapiens, UniProt Q06546 1-454); conditions: protein: recombinant; tags: N-terminal GST; dsDNA, one strand shown
# T3 sequence: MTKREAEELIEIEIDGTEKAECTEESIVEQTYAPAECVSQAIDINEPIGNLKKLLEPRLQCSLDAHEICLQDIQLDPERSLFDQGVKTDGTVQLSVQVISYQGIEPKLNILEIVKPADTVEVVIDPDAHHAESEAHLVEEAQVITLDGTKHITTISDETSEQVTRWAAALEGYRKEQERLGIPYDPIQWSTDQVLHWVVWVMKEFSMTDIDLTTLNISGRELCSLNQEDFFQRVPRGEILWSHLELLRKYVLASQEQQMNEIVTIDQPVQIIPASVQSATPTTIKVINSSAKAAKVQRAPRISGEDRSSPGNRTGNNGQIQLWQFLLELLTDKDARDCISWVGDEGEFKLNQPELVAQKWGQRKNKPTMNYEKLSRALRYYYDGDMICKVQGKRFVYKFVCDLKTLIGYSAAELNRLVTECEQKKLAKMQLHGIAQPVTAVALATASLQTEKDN
# How it was run: as §1
# ERG = target: T4, ERG (Homo sapiens, UniProt P11308 1-479); conditions: protein: recombinant; tags: N-terminal GST; dsDNA, one strand shown
# T4 sequence: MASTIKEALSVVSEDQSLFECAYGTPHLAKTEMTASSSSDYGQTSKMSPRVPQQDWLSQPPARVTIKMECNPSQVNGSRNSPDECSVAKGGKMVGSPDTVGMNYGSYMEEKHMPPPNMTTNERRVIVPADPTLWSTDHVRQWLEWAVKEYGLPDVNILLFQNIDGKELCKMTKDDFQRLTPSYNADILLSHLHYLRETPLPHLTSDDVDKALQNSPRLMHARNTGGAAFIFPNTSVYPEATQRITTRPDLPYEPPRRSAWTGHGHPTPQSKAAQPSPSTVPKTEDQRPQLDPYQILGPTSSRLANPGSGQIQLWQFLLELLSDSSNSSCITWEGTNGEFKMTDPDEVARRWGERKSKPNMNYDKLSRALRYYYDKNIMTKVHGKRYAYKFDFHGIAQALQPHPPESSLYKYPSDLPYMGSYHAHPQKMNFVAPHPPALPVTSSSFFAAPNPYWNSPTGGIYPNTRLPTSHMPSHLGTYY
# How it was run: as §1
# ELF1 = ELF1 (Homo sapiens, UniProt P32519 1-619); conditions: protein: recombinant; tags: N-terminal GST; dsDNA, one strand shown
# Chain of ELF1 (P32519 whole entry): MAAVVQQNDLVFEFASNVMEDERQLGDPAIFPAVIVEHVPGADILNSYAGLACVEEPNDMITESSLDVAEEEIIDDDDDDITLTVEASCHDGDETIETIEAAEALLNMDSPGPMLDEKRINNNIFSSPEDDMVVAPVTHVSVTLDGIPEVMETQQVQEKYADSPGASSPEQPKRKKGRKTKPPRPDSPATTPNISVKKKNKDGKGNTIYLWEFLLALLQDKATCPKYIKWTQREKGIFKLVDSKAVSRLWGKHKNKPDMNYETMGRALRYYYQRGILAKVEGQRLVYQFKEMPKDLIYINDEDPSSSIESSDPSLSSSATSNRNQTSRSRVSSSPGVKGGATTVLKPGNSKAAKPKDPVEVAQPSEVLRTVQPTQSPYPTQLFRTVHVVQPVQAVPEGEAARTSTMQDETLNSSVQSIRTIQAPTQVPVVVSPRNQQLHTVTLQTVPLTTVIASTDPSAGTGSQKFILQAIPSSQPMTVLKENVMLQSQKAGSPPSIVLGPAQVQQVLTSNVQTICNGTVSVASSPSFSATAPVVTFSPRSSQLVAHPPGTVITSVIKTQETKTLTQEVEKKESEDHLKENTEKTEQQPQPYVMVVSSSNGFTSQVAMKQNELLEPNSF
# How it was run: as §1
# EHF = target: T5, EHF (Homo sapiens, UniProt Q9NZC4 1-300); conditions: protein: recombinant; tags: N-terminal GST; dsDNA, one strand shown
# T5 sequence: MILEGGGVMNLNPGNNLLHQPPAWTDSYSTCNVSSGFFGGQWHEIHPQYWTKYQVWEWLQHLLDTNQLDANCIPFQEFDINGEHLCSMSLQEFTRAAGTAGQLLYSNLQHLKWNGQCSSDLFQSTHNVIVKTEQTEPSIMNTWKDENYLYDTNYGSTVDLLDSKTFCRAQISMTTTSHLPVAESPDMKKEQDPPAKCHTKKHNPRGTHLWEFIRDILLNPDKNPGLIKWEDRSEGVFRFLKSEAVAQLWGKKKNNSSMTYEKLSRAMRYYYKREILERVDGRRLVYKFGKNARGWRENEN
# How it was run: as §1
# SPI1 = SPI1 (Homo sapiens, UniProt P17947 1-270); conditions: protein: recombinant; tags: N-terminal GST; dsDNA, one strand shown
# How it was run: as §1
# SPIB = SPIB (Homo sapiens, UniProt Q01892 1-262); conditions: protein: recombinant; tags: N-terminal GST; dsDNA, one strand shown
# Chain of SPIB (Q01892 whole entry): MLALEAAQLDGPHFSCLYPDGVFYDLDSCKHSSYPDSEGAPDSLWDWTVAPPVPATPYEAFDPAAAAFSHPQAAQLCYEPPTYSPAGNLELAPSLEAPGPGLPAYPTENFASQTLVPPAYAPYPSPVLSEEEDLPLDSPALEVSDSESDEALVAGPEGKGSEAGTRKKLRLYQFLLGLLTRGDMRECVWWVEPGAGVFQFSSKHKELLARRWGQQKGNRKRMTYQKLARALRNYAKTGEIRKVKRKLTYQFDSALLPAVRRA
# How it was run: as §1
# ELK3 = target: T6, ELK3 (Homo sapiens, UniProt P41970 1-407); conditions: protein: recombinant; tags: N-terminal GST; dsDNA, one strand shown
# T6 sequence: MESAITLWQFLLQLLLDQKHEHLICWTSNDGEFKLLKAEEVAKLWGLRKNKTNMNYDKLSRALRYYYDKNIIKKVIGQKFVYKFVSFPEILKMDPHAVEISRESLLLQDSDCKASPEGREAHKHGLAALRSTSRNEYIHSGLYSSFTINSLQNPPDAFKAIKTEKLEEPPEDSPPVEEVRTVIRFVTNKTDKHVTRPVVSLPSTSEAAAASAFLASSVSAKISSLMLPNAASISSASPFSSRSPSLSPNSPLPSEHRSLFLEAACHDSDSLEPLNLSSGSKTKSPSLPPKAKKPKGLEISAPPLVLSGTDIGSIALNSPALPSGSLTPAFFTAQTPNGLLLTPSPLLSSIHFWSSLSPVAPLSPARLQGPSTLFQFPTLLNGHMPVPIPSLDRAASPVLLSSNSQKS
# How it was run: as §1
# FEV = target: T7, FEV (Homo sapiens, UniProt Q99581 1-238); conditions: protein: recombinant; tags: N-terminal GST; dsDNA, one strand shown
# T7 sequence: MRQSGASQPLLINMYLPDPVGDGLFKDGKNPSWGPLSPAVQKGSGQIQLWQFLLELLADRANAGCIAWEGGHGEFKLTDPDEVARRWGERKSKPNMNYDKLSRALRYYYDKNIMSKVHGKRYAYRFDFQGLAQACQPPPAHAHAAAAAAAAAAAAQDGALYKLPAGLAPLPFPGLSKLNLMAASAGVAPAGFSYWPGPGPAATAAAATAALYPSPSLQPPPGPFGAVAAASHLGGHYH
# How it was run: as §1
# ETV5 = ETV5 (Homo sapiens, UniProt P41161 1-510); conditions: protein: recombinant; tags: N-terminal GST; dsDNA, one strand shown
# Chain of ETV5 (P41161 whole entry): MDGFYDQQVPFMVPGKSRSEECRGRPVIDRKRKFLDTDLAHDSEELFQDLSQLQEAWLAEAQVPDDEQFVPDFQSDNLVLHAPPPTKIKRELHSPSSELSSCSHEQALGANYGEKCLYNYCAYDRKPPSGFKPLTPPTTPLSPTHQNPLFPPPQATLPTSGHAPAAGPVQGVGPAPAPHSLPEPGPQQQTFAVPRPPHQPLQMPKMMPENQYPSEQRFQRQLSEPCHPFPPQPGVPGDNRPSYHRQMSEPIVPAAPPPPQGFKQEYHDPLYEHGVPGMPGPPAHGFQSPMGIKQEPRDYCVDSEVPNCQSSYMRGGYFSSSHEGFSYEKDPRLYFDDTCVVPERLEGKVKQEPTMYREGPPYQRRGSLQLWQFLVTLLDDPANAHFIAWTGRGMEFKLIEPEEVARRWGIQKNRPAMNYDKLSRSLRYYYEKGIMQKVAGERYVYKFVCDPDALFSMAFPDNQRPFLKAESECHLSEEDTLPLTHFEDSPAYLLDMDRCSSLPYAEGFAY
# How it was run: as §1
# HSF1 = HSF1 (Homo sapiens, UniProt Q00613 1-529); conditions: protein: recombinant; tags: N-terminal GST; chain copies: 3; dsDNA, one strand shown
# Chain of HSF1 (Q00613 whole entry): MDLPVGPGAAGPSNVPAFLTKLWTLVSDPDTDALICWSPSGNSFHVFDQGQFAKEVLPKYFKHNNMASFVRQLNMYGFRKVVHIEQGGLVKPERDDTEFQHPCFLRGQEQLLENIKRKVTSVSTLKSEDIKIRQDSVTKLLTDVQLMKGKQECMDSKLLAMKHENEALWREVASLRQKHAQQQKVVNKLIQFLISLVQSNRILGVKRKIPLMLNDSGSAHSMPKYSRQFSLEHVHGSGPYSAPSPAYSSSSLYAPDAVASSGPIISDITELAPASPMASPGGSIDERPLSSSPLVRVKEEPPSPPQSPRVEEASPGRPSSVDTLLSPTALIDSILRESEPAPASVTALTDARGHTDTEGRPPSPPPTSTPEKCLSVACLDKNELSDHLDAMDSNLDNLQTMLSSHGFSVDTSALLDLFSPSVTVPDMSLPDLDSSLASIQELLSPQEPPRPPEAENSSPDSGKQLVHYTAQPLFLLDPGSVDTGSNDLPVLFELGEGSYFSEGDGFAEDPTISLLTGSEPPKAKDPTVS
# How it was run: as §1
# SPIC = target: T8, SPIC (Homo sapiens, UniProt Q8N5J4 1-248); conditions: protein: recombinant; tags: N-terminal GST; dsDNA, one strand shown
# T8 sequence: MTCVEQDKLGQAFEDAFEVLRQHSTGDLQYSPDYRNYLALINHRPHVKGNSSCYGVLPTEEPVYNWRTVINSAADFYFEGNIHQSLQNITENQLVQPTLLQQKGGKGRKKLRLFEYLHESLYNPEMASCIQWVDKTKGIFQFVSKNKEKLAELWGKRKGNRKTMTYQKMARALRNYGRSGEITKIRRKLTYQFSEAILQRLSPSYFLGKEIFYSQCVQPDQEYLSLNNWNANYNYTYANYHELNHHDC
# How it was run: as §1
# ELF4 = ELF4 (Homo sapiens, UniProt Q99607 1-663); conditions: protein: recombinant; tags: N-terminal GST; dsDNA, one strand shown
# Chain of ELF4 (Q99607 whole entry): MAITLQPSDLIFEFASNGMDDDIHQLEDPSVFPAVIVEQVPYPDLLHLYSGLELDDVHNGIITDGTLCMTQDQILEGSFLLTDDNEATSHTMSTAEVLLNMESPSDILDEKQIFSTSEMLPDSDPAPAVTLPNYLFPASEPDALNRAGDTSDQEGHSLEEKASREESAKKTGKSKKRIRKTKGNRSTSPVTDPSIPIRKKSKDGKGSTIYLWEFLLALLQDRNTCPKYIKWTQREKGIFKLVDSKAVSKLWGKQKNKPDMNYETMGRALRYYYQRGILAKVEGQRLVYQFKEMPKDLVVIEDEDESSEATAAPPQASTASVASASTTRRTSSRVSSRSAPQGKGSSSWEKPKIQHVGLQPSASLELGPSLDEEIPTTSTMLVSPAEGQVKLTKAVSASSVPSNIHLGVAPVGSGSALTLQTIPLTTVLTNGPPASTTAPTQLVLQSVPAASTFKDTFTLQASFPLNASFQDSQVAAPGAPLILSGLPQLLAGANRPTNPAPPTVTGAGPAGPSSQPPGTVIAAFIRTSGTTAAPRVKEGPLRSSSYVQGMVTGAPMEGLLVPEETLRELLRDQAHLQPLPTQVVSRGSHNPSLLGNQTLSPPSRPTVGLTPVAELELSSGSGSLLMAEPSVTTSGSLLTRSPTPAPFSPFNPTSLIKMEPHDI
# How it was run: as §1
# ELK4 = target: T9, ELK4 (Homo sapiens, UniProt P28324-2 1-405); conditions: protein: recombinant; tags: N-terminal GST; dsDNA, one strand shown
# T9 sequence: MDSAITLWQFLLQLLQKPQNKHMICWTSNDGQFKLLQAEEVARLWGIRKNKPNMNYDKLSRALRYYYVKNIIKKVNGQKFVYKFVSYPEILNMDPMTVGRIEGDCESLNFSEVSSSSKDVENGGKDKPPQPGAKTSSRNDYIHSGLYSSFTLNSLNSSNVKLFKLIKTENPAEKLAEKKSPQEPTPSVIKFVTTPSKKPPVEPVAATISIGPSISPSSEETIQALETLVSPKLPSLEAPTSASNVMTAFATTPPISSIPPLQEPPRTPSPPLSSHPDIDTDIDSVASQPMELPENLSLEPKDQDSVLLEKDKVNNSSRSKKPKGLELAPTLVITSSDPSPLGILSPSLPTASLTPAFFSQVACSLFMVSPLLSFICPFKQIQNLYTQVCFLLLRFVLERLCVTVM
# How it was run: as §1
# ETV2 = target: T10, ETV2 (Homo sapiens, UniProt O00321 1-342); conditions: protein: recombinant; tags: N-terminal GST; dsDNA, one strand shown
# T10 sequence: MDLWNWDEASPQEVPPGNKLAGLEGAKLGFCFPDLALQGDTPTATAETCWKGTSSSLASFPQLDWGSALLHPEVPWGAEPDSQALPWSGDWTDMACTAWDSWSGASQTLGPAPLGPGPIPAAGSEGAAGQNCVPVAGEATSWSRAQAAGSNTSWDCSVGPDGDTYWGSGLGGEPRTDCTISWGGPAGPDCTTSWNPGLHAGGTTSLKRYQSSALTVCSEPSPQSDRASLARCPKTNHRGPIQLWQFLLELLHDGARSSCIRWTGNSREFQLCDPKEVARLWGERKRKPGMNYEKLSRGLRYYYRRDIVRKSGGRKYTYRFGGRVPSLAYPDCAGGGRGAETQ
# How it was run: as §1
# ELF3 = target: T11, ELF3 (Homo sapiens, UniProt P78545 1-371); conditions: protein: recombinant; tags: N-terminal GST; dsDNA, one strand shown
# T11 sequence: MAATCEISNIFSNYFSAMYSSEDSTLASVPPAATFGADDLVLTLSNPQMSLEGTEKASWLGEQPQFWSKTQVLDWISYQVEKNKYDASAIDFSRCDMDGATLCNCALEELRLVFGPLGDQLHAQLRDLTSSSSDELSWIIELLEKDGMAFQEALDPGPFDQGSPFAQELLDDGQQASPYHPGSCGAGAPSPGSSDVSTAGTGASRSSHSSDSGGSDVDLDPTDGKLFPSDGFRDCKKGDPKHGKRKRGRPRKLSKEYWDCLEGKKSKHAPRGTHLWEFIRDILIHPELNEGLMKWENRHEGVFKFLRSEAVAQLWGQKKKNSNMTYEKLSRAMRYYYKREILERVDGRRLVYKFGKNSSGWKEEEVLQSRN
# How it was run: as §1
# CRX = CRX (Homo sapiens, UniProt O43186 1-299); conditions: protein: recombinant; tags: N-terminal GST; dsDNA, one strand shown
# Chain of CRX (O43186 whole entry): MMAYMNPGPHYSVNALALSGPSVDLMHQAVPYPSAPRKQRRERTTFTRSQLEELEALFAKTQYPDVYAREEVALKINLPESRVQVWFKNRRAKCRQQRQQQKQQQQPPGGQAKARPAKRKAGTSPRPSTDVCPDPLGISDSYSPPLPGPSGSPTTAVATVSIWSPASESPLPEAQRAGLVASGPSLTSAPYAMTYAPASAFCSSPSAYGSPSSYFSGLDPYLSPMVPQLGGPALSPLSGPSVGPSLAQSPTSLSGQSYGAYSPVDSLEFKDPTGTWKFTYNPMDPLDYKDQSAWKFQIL
# How it was run: as §1
# ETV1 = ETV1 (Homo sapiens, UniProt P50549 1-477); conditions: protein: recombinant; tags: N-terminal GST; dsDNA, one strand shown
# Chain of ETV1 (P50549 whole entry): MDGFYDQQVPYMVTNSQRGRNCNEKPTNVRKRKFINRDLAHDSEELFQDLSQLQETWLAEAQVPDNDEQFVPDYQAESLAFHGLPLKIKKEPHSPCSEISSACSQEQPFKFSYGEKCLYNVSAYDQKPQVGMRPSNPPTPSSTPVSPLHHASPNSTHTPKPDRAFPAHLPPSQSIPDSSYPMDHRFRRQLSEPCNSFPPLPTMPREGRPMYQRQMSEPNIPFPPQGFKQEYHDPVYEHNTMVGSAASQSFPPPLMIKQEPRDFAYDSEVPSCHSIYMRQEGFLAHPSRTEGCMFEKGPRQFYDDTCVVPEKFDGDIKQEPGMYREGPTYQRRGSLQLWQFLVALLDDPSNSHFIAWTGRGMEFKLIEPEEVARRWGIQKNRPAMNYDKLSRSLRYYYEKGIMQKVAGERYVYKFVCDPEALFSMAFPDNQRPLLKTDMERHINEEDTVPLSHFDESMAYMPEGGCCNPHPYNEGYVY
# How it was run: as §1
sequence,measurement,setting,value
TATGTT,binding signal,FLI1,"1.25 fold enrichment (6-mer frequency, TF over GST control)"
same,binding signal,ELK1,"1.23 fold enrichment (6-mer frequency, TF over GST control)"
same,binding signal,GABPA,"1.22 fold enrichment (6-mer frequency, TF over GST control)"
same,binding signal,ERG,"1.19 fold enrichment (6-mer frequency, TF over GST control)"
same,binding signal,ELF1,"1.23 fold enrichment (6-mer frequency, TF over GST control)"
same,binding signal,EHF,"1.23 fold enrichment (6-mer frequency, TF over GST control)"
same,binding signal,SPI1,"1.2 fold enrichment (6-mer frequency, TF over GST control)"
same,binding signal,SPIB,"1.12 fold enrichment (6-mer frequency, TF over GST control)"
same,binding signal,ELK3,"1.19 fold enrichment (6-mer frequency, TF over GST control)"
same,binding signal,FEV,"1.17 fold enrichment (6-mer frequency, TF over GST control)"
same,binding signal,ETV5,"1.15 fold enrichment (6-mer frequency, TF over GST control)"
same,binding signal,HSF1,"1.21 fold enrichment (6-mer frequency, TF over GST control)"
same,binding signal,SPIC,"1.06 fold enrichment (6-mer frequency, TF over GST control)"
same,binding signal,ELF4,"1.2 fold enrichment (6-mer frequency, TF over GST control)"
same,binding signal,ELK4,"1.29 fold enrichment (6-mer frequency, TF over GST control)"
same,binding signal,ETV2,"1.08 fold enrichment (6-mer frequency, TF over GST control)"
same,binding signal,ELF3,"1.1 fold enrichment (6-mer frequency, TF over GST control)"
same,binding signal,CRX,"1.26 fold enrichment (6-mer frequency, TF over GST control)"
same,binding signal,ETV1,"1.1 fold enrichment (6-mer frequency, TF over GST control)"
